Results filed as inconclusive are left out. Activity calls are given as the source filed them. Unless noted, calls follow the shape of the dose curve; as a rule, active = well fitted curve in the direction sought with a large enough effect in the repeat runs; inconclusive = weak or mixed curves; inactive = flat fitted curve, though single readings scatter.
Legend:
[1] = qHTS assay to test for compound auto fluorescence at 535 nm (green) in HEK293 cells (AID 720680)
[2] = qHTS assay to test for compound auto fluorescence at 535 nm (green) in HEK293 cell free culture (AID 720682)
In short: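 Measurement is a direct plate read of green fluorescence (485 nm in, 535 nm out) after compound addition to serum-supplemented DMEM lacking cells, with fluorescein used to express intensities.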

[3] = qHTS assay to test for compound auto fluorescence at 590 nm (red) in HEK293 cell free culture (AID 720683)
In short: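 Cell-free wells of DMEM with 10% FBS received compound, and intrinsic fluorescence was read at excitation/emission 540/590 nm. Values expressed as equivalence to Rose Bengal sodium.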

[4] = qHTS assay to test for compound auto fluorescence at 590 nm (red) in HepG2 cell free culture (AID 720684)
In short: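 Compound was pinned into wells holding MEM with 10% FBS and no cells, and red fluorescence was read at Ex/Em 540/590 nm. Signal is expressed as auto fluorescence equivalency relative to Rose Bengal sodium.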

[5] = qHTS assay to test for compound auto fluorescence at 460 nm (blue) in HepG2 cell free culture (AID 720685)
In short: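 Compound (23 nL) or DMSO pinned into cell-free MEM with 10% FBS; blue fluorescence read at 405/460 nm excitation/emission, expressed as auto-fluorescence equivalency to triamterene.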

[6] = qHTS assay to test for compound auto fluorescence at 535 nm (green) in HepG2 cell free culture (AID 720686)
[7] = target: Glucocorticoid receptor (Homo sapiens) (UniProt P04150); experiment: qHTS assay to identify small molecule agonists of the glucocorticoid receptor (GR) signaling pathway (AID 720691; active = well fitted activation curve with a large enough effect in the signal ratio in the repeat runs, not every such curve was filed as active; the % refers to the signal ratio)
In short: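 GR-bla HeLa cells (beta-lactamase reporter under glucocorticoid response element) were plated 4 h at 37 C/5% CO2, given compounds in DMSO, and incubated 18 h at 37 C. LiveBLAzer B/G FRET substrate was added for 2 h at room temperature, then fluorescence intensity read.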

[8] = target: Glucocorticoid receptor (Homo sapiens) (UniProt P04150); experiment: qHTS assay to identify small molecule antagonists of the glucocorticoid receptor (GR) signaling pathway (AID 720692; active = well fitted inhibition curve with a large enough effect in the signal ratio in the repeat runs, not every such curve was filed as active; the % refers to the signal ratio)
In short: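 GR-bla HeLa cells (beta-lactamase reporter under glucocorticoid response element) were pre-plated 4 h at 37 C, treated with compounds plus 5 nM dexamethasone (final) for 18 h, then read by LiveBLAzer B/G FRET fluorescence after 2 h.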

[9] = qHTS assay to test for compound auto fluorescence at 460 nm (blue) in HepG2 cells (AID 720687)
In short: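 HepG2 cells in MEM with 10% FBS, attached overnight at 37 C, were exposed to compound or DMSO for 1 hr at 37 C, 5% CO2. Blue fluorescence was read at 405/460 nm, with triamterene as reference fluorophore.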

[10] = qHTS assay to test for compound auto fluorescence at 460 nm (blue) in HEK293 cell free culture (AID 720681)
In short: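 Compounds were added to cell-free DMEM with 10% FBS and fluorescence read directly. The blue channel used 405 nm excitation and 460 nm emission, with triamterene as the reference fluorophore.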
% is scaled to controls: 0 for no effect and ±100 for the full control effect.

Glucocorticoid receptor (Homo sapiens), sequence (P04150 whole entry, looked up): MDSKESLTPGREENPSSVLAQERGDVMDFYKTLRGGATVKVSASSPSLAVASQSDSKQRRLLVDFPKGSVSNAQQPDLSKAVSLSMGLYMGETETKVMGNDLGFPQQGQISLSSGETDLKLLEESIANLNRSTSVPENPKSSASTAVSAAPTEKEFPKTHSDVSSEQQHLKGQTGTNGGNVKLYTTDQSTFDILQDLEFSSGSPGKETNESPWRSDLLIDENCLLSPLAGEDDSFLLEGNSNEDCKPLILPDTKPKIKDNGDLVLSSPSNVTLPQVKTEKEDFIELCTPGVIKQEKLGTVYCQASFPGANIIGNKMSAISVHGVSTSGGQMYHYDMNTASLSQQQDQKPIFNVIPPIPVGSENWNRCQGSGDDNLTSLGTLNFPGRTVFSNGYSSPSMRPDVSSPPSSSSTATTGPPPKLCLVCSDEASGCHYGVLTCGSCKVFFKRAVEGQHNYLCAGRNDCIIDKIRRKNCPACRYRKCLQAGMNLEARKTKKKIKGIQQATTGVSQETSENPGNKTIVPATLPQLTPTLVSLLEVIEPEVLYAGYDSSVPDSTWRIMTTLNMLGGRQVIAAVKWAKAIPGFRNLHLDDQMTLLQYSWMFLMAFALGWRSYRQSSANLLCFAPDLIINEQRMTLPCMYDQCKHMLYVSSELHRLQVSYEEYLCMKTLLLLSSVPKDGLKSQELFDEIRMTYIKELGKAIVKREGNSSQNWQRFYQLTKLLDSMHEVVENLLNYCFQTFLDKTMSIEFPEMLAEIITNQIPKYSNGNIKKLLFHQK

C[N+]1(C)[C@@H]2CC(OC(=O)[C@H](CO)c3ccccc3)C[C@H]1[C@@H]1O[C@@H]12 (stereo partly specified)
inactive: outcome [1] | outcome [2] | outcome [3] | outcome [4] | outcome [5] | outcome [6] | Potency [7] | Potency [8]

C=CN1CCCCCC1=O
inactive: outcome [1] | outcome [2] | outcome [3] | outcome [4] | outcome [5] | outcome [6] | outcome [9] | Potency [7] | Potency [8]

CC(C)COC(=O)c1ccc(N)cc1
inactive: outcome [1] | outcome [2] | outcome [3] | outcome [4] | outcome [5] | outcome [6] | Potency [7] | Potency [8]

CCN1C=CN(C)C1C (stereo unspecified)
inactive: outcome [1] | outcome [2] | outcome [3] | outcome [4] | outcome [5] | outcome [6] | outcome [9] | Potency [7] | Potency [8]

Cc1ncc(COP(=O)(O)O)c(C=O)c1O
inactive: outcome [1] | outcome [2] | outcome [3] | outcome [4] | outcome [5] | outcome [6] | outcome [9] | Potency [7] | Potency [8]

O=C(c1ccccc1O)c1ccccc1O
inactive: outcome [1] | outcome [2] | outcome [3] | outcome [4] | outcome [5] | outcome [6] | Potency [8]

CC[N+](C)(CC)CCOC(=O)C1c2ccccc2Oc2ccccc21
inactive: outcome [10] | outcome [2] | outcome [3] | outcome [4] | outcome [5] | outcome [6] | outcome [9]

COc1cc2c(cc1OC)-c1cc3ccc(OC)c(OC)c3c[n+]1CC2
inactive: outcome [1] | outcome [2] | outcome [3] | outcome [4] | outcome [5] | outcome [6] | outcome [9] | Potency [7] | Potency [8]

CCCCOCCOC(=O)CCCCCCCCC(=O)OCCOCCCC
inactive: outcome [1] | outcome [2] | outcome [3] | outcome [4] | outcome [5] | outcome [6] | outcome [9]

CC(C(=O)O)c1cccc(Oc2ccccc2)c1 (stereo unspecified)
inactive: fluorescence, % of fluorescent control [10] -0.022% [at 18.6 µM] | activity change [2] 0.0987% [at 18.6 µM] | fluorescence, % of fluorescent control [3] -0.0434% [at 18.6 µM] | fluorescence, % of Rose Bengal [4] 0.647% [at 18.6 µM] | fluorescence, % of fluorescent control [5] -0.0014% [at 18.6 µM] | fluorescence, % of fluorescein control [6] 0.0607% [at 18.6 µM] | fluorescence, % of fluorescent control [9] -0.0143% [at 18.6 µM]

CC1(C)[C@@H]2CC[C@@]1(C)[C@H](O)C2
inactive: outcome [1] | outcome [2] | outcome [3] | outcome [4] | outcome [5] | outcome [6] | outcome [9] | Potency [7] | Potency [8]

CC(C)(C)C(=O)c1ccccc1
inactive: outcome [10] | outcome [2] | outcome [3] | outcome [4] | outcome [5] | outcome [6] | outcome [9] | Potency [7] | Potency [8]

CN1CCN(c2cc3c(nn2)Oc2ccccc2N3C)CC1
inactive: outcome [2] | outcome [3] | outcome [4] | outcome [5] | outcome [6] | outcome [9]

C=COC(=O)C(C)(CC)CCC(C)C (stereo unspecified)
inactive: outcome [10] | outcome [2] | outcome [3] | outcome [4] | outcome [5] | outcome [6] | Potency [7]

CO[Si](C)(OC)c1ccccc1
inactive: outcome [10] | outcome [2] | outcome [3] | outcome [4] | outcome [5] | outcome [6] | outcome [9] | Potency [7]

CC(=O)N[C@H]1[C@H]([C@H](O)[C@H](O)CO)OC(C(=O)O)=C[C@@H]1N=C(N)N
inactive: outcome [10] | outcome [2] | outcome [3] | outcome [4] | outcome [5] | outcome [6] | outcome [9] | Potency [7] | Potency [8]

CC(C)NNC(=O)c1ccncc1
inactive: outcome [10] | outcome [2] | outcome [3] | outcome [4] | outcome [5] | outcome [6] | outcome [9] | Potency [7] | Potency [8]

CCCCCC(C)N (stereo unspecified)
inactive: outcome [10] | outcome [2] | outcome [3] | outcome [4] | outcome [5] | outcome [6] | outcome [9] | Potency [7] | Potency [8]

COc1ccnc(CS(=O)c2nc3cc(OC(F)F)ccc3[nH]2)c1OC (stereo unspecified)
inactive: outcome [10] | outcome [2] | outcome [3] | outcome [4] | outcome [5] | outcome [6] | outcome [9] | Potency [7] | Potency [8]

CCCOC(=O)CC
inactive: outcome [10] | outcome [2] | outcome [3] | outcome [5] | outcome [6] | outcome [9] | Potency [7] | Potency [8]

NCCCC(N)(C(=O)O)C(F)F (stereo unspecified)
inactive: outcome [10] | outcome [2] | outcome [3] | outcome [4] | outcome [5] | outcome [6] | outcome [9] | Potency [7] | Potency [8]

CC(C)[C@H]1CC[C@@H](C)CC1=O
inactive: outcome [10] | outcome [2] | outcome [3] | outcome [4] | outcome [5] | outcome [6] | outcome [9]

O=S(=O)(O)c1cc(O)c(O)c(S(=O)(=O)O)c1
inactive: outcome [10] | outcome [2] | outcome [3] | outcome [4] | outcome [5] | outcome [6] | outcome [9]

Reference: PubChem BioAssay (Tox21)
